Assay results reported in PubChem BioAssay (NCI).
This is part of a sample that, as a whole, favours compounds with a hit. Of some 83,000 tested, about 20% had one in any assay.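 Negative percent growth values reflect cell death: -40 means 40% of the cells present at the start died, and -100 means all died.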 A number with no mark means an inactive call. The source made the active and inactive calls. The calls were made as follows: active = growth percent below 10; inactive = the rest.

Key:
Assay in all cases: NCI-60 one-dose screen, 48 h (100 = growth as untreated, 0 = no growth, -100 = all killed)
Conditions in all cases: 10 µM
SK-MEL-2 melanoma = system: SK-MEL-2 melanoma
EKVX NSCLC = system: EKVX NSCLC
SN12C renal = system: SN12C renal
TK-10 renal = system: TK-10 renal
ACHN renal = system: ACHN renal
A498 renal = system: A498 renal
CCRF-CEM leukemia = system: CCRF-CEM leukemia
MOLT-4 leukemia = system: MOLT-4 leukemia
UO-31 renal = system: UO-31 renal
CAKI-1 renal = system: CAKI-1 renal

| Structure (SMILES) | growth (SK-MEL-2 melanoma) | growth (EKVX NSCLC) | growth (SN12C renal) | growth (TK-10 renal) | growth (ACHN renal) | growth (A498 renal) | growth (CCRF-CEM leukemia) | growth (MOLT-4 leukemia) | growth (UO-31 renal) | growth (CAKI-1 renal) |
| --- | --- | --- | --- | --- | --- | --- | --- | --- | --- | --- |
| CC1C(=NC(=O)c2cnccn2)C(C)C(c2ccc(Cl)cc2)NC1c1ccncc1 (configuration not stated) | 104% | 88.6% | 93.3% | 130% | 91.5% | 115% | 79.5% | 78.5% | – | – |
| COc1ccc2nc3cc(Cl)ccc3c(N)c2c1 | -71.2% (active) | – | -80.3% (active) | -68.7% (active) | -99.5% (active) | – | -5.6% (active) | -55.4% (active) | -74% (active) | -55.6% (active) |
| COc1cccc2ccc(CC(O)(c3ccccc3)c3ccccc3)nc12 | 85.1% | – | 93.8% | 128% | 84.3% | 102% | 95.7% | 88.6% | 59.8% | 87.2% |
| O=[N+]([O-])c1ccc(/C(=C/c2ccccc2)[n+]2ccccc2)cc1 | 125% | – | 101% | 114% | 107% | 101% | 89.9% | 105% | 100% | 111% |
| Clc1ccc(Cc2ccncc2)cc1 | 121% | 101% | 95.4% | – | – | 104% | 104% | 114% | – | 130% |
| CS(=O)(=O)c1nccc(-c2c(-c3cccc(OCCc4ccccc4)c3)nc3sccn23)n1 | 107% | 98.6% | 95.5% | – | 101% | 91.7% | 91.3% | 84.5% | – | 85.7% |
| Cc1ccc(C(SCC(N)C(=O)O)(c2ccc(C)cc2)c2ccc(C)cc2)cc1 (configuration not stated) | -52.1% (active) | -8.36% (active) | 42.3% | – | 60.3% | 46.3% | 6.77% (active) | 7.71% (active) | – | – |
| CC(C)(O)CCl | 153% | – | 106% | 111% | 108% | 106% | – | 107% | 107% | 103% |
| CN1C(=O)C2(Nc3cc(Cl)ccc3S2)c2cc(Cl)ccc21 (configuration not stated) | 108% | 79.2% | 82.2% | 125% | 92.3% | 73% | 71.6% | 82.5% | – | – |
| Cc1ccc(C(C)C)c(O)c1NC(=O)OC(C)C | 96.6% | 92.3% | 91.9% | 116% | – | 91.5% | 104% | 122% | – | 121% |
| CCCCC1(O)CCCCC1 | 112% | – | 103% | 94.3% | 101% | 115% | – | 93.5% | 99.1% | – |
| COc1ccc(Nc2cnc3cc(NS(=O)(=O)c4ccc(C)cc4)ccc3n2)cc1 | 65.5% | – | 85.9% | 94.7% | 90.3% | 77.9% | 90% | 57.5% | 59.3% | 61.5% |
| COc1ccc2c(c1)C(=O)/C(=C/c1ncc([N+](=O)[O-])n1C)O2 | -52.1% (active) | – | -11.5% (active) | -37.9% (active) | 9.55% (active) | -35.5% (active) | 95.1% | -5.94% (active) | -46.4% (active) | – |
| NS(=O)(=O)c1ccc(Br)cc1 | 101% | 90.3% | – | – | 107% | 115% | 104% | 92.7% | 97.1% | 95.3% |
| COc1cc(C2CC(c3ccc4c(c3)OCO4)=NN2c2ccccc2)cc(OC)c1OC (configuration not stated) | 108% | 89.4% | 90.9% | 112% | – | 97.9% | 80.8% | 82.3% | – | 75.4% |
| COc1cccc(N=Nc2cccc(OC)c2)c1 | 94.4% | 83.5% | – | 95.9% | 93% | 86.4% | 90.8% | 79.5% | 88.2% | 94.2% |
| O=C(O)COc1c(Cl)cc([N+](=O)[O-])cc1Cl | 101% | 102% | – | 99% | 106% | 97.5% | 92.5% | 80.6% | – | 99.9% |
| CCCCC(CC)CN=C(N)NC(N)=NCCCCCCN=C(N)NC(N)=NCC(CC)CCCC (configuration not stated) | – | -80.9% (active) | -85.3% (active) | -15.3% (active) | 4.41% (active) | -31.3% (active) | -54% (active) | -73.7% (active) | 4.54% (active) | -17.3% (active) |
| COc1ccccc1-n1c(-c2csc(NC(C)=O)n2)n[nH]c1=S | 100% | – | 114% | 89.1% | 114% | – | 93.8% | 92.3% | 79.6% | – |
| CC(=O)O[C@@]12CO[C@@H]1C[C@H](O)[C@@]1(C)C(=O)[C@H](O)C3=C(C)[C@@H](OC(=O)[C@H](O)[C@@H](NC(=O)OC(C)(C)C)c4ccccc4)C[C@@](O)([C@@H](OC(=O)c4ccccc4)C12)C3(C)C (some centres not stated) | – | 59% | 56.3% | 42.1% | 56.9% | 22.6% | 29.9% | 25.4% | 33.5% | 4.8% (active) |
| Nc1cc(-c2ccncc2)c[nH]c1=O | – | 84.1% | 104% | 99.9% | 102% | 73.3% | 113% | 77.4% | 82.5% | 99.5% |
| CC(C)[N+]1(C)C2CC[C@@H]1CC(OC(=O)C(CO)c1ccccc1)C2 (some centres not stated) | – | 105% | 103% | 107% | 105% | 92.4% | 92.3% | – | 90.7% | 88.4% |
| CN1C(C(=O)Nc2ccccn2)=C(O)c2sc(Cl)cc2S1(=O)=O | – | 102% | 103% | 104% | 100% | 90.1% | 87.4% | 110% | 78.8% | 92.4% |
| Cc1ccc(NC(=O)N2CCCCC2)cc1[N+](=O)[O-] | 119% | – | 106% | – | 95% | 107% | 7.44% (active) | 137% | 77.6% | – |
| COc1cc(-c2ccc(N=Nc3ccc4c(S(=O)(=O)O)ccc(N)c4c3O)c(OC)c2)ccc1N=Nc1ccc2c(S(=O)(=O)O)ccc(N)c2c1O | 102% | – | 123% | 121% | 103% | 124% | 105% | 122% | – | – |
| CCCCCOC(=O)Nc1nc(=O)n(C2O[C@H](C)[C@@H](O)[C@H]2O)cc1F (some centres not stated) | – | 99.2% | 99.5% | 98.5% | 99.6% | 82.3% | 96.7% | 103% | 82.1% | 90.5% |
| O=C1C=C(Nc2cccc(Br)c2)c2ccccc2C1=O | 7.56% (active) | – | 53.6% | 89.8% | 50.8% | 88.6% | 81.4% | 81% | – | – |
| O=c1[nH]c(=O)n(C2C[C@H](O)[C@@H](CO)O2)cc1C(F)(F)F (some centres not stated) | – | 109% | 110% | 104% | 106% | 118% | 95% | 70.2% | 89.7% | 96.3% |
